In PubChem BioAssay:

assay: optical density change of DRC41 E. coli – strain DRC41, OD650, 24 h, E. coli filamentation project, primary screen (AID 1093);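 also: MC1000 strain lacking acrAB efflux and sulA so SOS filamentation is blocked; test concentration not given here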; details: E. coli DRC41 growth, higher = more signal, called active from +8 up or from −8 down

z-score, inactive:
[N-]=[N+]=Nc1ccccc1C[C@]1(C(=O)O)N=C(c2ccc(OCCCO)cc2)O[C@H]1c1ccccc1N=[N+]=[N-] 0.814
CC=CC(O)C1C=CC2C(=O)NC(=O)C2N1Nc1ccccn1 (stereo not given) -0.565
CCOC(=O)C1=C[C@@H](C(C)(C)C)N(S(=O)(=O)c2ccc(C)cc2)[C@H]1c1ccccc1 -0.0247
COC(=O)[C@@]1(Cc2ccc(F)cc2)[C@H]2c3cc(C(=O)N4CCCC4)n(CC4CC4)c3C[C@H]2CN1C(=O)c1ccccc1 -0.475
CO[C@H]1O[C@H](CO)[C@@H](OC(=O)Nc2ccc(C#N)cc2)[C@@H]2OC(=O)[C@H](Cc3cccc(Br)c3)C/C=C/C[C@@H](Cc3cccc(Br)c3)C(=O)O[C@@H]12 0.27
COC(=O)[C@@]1(Cc2ccccc2)[C@H]2c3cc(C(=O)N(C)C)n(CCn4cc([N+](=O)[O-])nc4C)c3C[C@H]2CN1C(=O)c1ccccc1 -0.592
Cc1ccc(N2C(=O)c3ccccc3[C@](C)(C(=O)NCc3ccccc3)[C@@H]2c2ccc(CO)cc2)nc1 0.148
COC(=O)[C@@]1(Cc2ccc(F)cc2)[C@H]2c3cc(C(=O)N4CCCC4)n(C)c3C[C@H]2CN1C(=O)c1ccccc1 0.508
CC(C)C(=C=CC[C@@H](O)c1cccc(OCCO)c1)C[C@@H](O)c1ccccn1 0.379
O=C(O)[C@H]1C[C@H]2C(=O)N[C@@H](Cc3ccccc3)C(=O)N2[C@H]1c1cccc(OCCO)c1 0.446
